# esBAF inh = SWI/SNF esBAF complex inhibition. mouse ES cells, Bmi1-luciferase knock-in reporter, 24 h; 100% = twice the neutral-well signal. 350,000 tested, 2% active. reporter increase, % at 12.5 µM; in the data active means activation above about 40%; inconclusive means no clear call, values can overlap the other calls;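 further: a rise in the Bmi1 reporter signal indicates esBAF inhibition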
# HSF1 inh = HSF1 inhibition. NIH3T3-HGL HSE-luciferase, MG132-induced, luminescence 8 h; stronger effect = lower value. activity change, negative = inhibition, % at 7.5 µM (by protocol). 300,000 tested, 0.77% active. AID 2098;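 active means more than half of replicate wells show activity change below -50%, luminescence cut by over half; inconclusive means some wells, but at most half, below -50%; inactive means no replicate well below -50%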;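 further: luciferase reports HSF-1 transcriptional activity via heat shock element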
# HSF-1 act = increases HSF-1 driven luciferase reporter signal. NIH3T3-HGL HSF-1 luciferase reporter, MG132, 8 h; 100% = twice DMSO control signal. activation, % at 9 µM. 300,000 tested, 1.7% active. AID 504408;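 active means mean replicate activation of at least 50% with a set share of replicates each reaching 50%; inconclusive means only one of those two conditions met; inactive means mean below 50% and too few replicates reaching it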
# Vif imaging = inhibitors of HIV Vif; HEK293T cells, Vif self-association by quenched fluorescence, imaging, 24 h; inhibition, % at 7.49 µM; 340,000 tested, 0.35% active; in the data active means inhibition above about 50%, passing the limit was not always enough; inconclusive means no clear call, values can overlap the other calls; inactive means below about 31%
# Numbers stand for hits; - = inactive; ? = inconclusive; . = no result shown. The list is not random: actives were taken first. Their share in the collection is about 3.4%.
SMILES,esBAF inh,HSF1 inh,HSF-1 act,Vif imaging
Cc1ccc(N2C(=O)NC(NS(=O)(=O)c3ccccc3)(C(F)(F)F)C2=O)cc1 (stereo unspecified),-,-79,-,-
Cc1sc(NC(=O)c2ccco2)c(CN2CCN(c3ccc(F)cc3)CC2)c1C,-,-,86.9,-
O=C(COc1ccccc1)NC(=S)Nc1cccc2cc(O)ccc12,.,-,85,.
Cc1cc(C)c2nc(N3CCC(C(=O)N4CCCC4)CC3)sc2c1,-,-,-,-
CCn1c(SC(C)C)nnc1-c1cc(-c2ccccc2)sc1N,68,-,?,-
CCCC(=O)Nc1nnc(-c2ccco2)s1,-,.,.,-
CCN(CC)C(=S)SCC(=O)Nc1nc(=O)c2ccccc2s1,.,-69.6,-,-
Cc1ccc(C(=O)Nc2ncccc2S(=O)(=O)c2ccccc2)cc1,113.0,-,-,-
O=C(NCCc1ccc(Cl)cc1)c1cc2ccccn2n1,.,-,-,-
CCCNC(=O)[C@H]1[C@H](CO)[C@H]2Cn3c(ccc(-c4cccnc4)c3=O)[C@@H]1N2C(=O)Nc1ccccc1,-,.,.,.
Cc1ccccc1S(=O)(=O)NCC[C@@H]1CC[C@@H](NC(=O)C2CCOCC2)[C@@H](CO)O1,-,.,.,.
CCc1cc2c(NCCC(=O)O)nc(C)nc2s1,-,-59.9,-,-
O=C(c1ccco1)N1CCN(C(=O)c2ccc(-c3ccccc3Cl)o2)CC1,56,.,.,-
CCOc1ccc(CCNC(=O)c2nn(C)c3c2CS(=O)(=O)c2ccccc2-3)cc1,-,-53,-,-
O=C(CSc1ncnc2c1nnn2Cc1ccc(F)cc1)NC1CCCCC1,.,-,-,-
CC(=O)N(C)C[C@@H]1Oc2cc(C#CC3CCCC3)ccc2S(=O)(=O)N([C@H](C)CO)C[C@@H]1C,-,.,.,.
CCC(=O)Nc1c(C(=O)Nc2cccc(OC)c2)oc2ccccc12,43,-,-,-
Cn1c(=O)c2c(nc(NCC3CCCC(CN)C3)n2Cc2ccc(Cl)cc2Cl)n(C)c1=O (stereo unspecified),-,-,-,51.2
O=C(NC[C@H]1[C@H](c2ccccc2)[C@H](CO)N1CC1CCCC1)C1CC1,-,.,.,.
CCCN1[C@@H]2c3ccc(-c4ccccc4)c(=O)n3C[C@H]1[C@H](CO)[C@H]2C(=O)NCC,-,.,.,.
CNC[C@H]1OCCCC[C@H](C)Oc2ccc(NS(=O)(=O)c3cn(C)cn3)cc2C(=O)N([C@H](C)CO)C[C@@H]1C,-,.,.,.
CSc1nc(Cc2ccccc2)cc(=O)[nH]1,-,-65,-,-
O=C(Nc1ccccc1Cl)c1ccc(-c2ccccn2)s1,82.2,-,67.7,-
CC(=O)Nc1ccccc1C,-,.,.,-
CN(C)CC(=O)c1c(N)n(Cc2ccccc2)c(=O)n(C)c1=O,.,-,-,-
SMILES,esBAF inh,HSF1 inh,HSF-1 act,Vif imaging
CCOC(=O)/C(=C/c1ccc(OC(=O)c2ccccc2)cc1)C(C)=O,-,-,76.7,-
Cc1ccc(N=Nc2c(N)nn(-c3ccccc3)c2N)cc1,.,-,-,-
COc1cccc(-c2ccc3n(c2=O)C[C@@H]2[C@@H](CO)[C@H](C(=O)N(C)C)N(CC4CC4)[C@H]32)c1,-,.,.,.
COCC(=O)n1nc(-c2ccccc2)nc1NCc1ccc(N(C)C)cc1,49.7,-,-,-
CC1=NN(c2ccc(C)cc2C)C(=O)C1C(c1ccccc1)C1C(=O)N(c2ccc(C)cc2C)N=C1C (stereo unspecified),-,-,63.9,-
CC(C)CC#Cc1ccc2c(c1)O[C@@H](CN(C)C(=O)Cc1ccccn1)[C@@H](C)CN([C@@H](C)CO)S2(=O)=O,-,.,.,.
O=C(NCc1ccc(N2CCCC2=O)cc1)Nc1ccccc1,-,-,54.2,-
CC(=O)c1ccc(Nc2ncnc3c2oc2ccccc23)cc1,65,-,-,.
CCS(=O)(=O)N1Cc2ccccc2CC1C(=O)Nc1nc2ccccc2s1 (stereo unspecified),.,-61,-,-
COc1cc(NC(=O)n2ncc3cc(Cl)ccc32)cc(OC)c1,-,-,-,-
C=CCn1c(-c2cccs2)nc2nc3ccccc3nc21,46,-,-,-
COCC(=O)Nc1ccc2c(c1)[C@H]1C[C@@H](CC(=O)NCc3ccccn3)O[C@H](CO)[C@H]1O2,-,.,.,.
CCCCC(=O)N1CCN(c2nc3ccc(Br)cc3s2)CC1,-,-,-,-
CC(C)NC(=O)N(C)C[C@H]1OCCCC[C@@H](C)Oc2ccc(NS(=O)(=O)c3cn(C)cn3)cc2C(=O)N([C@@H](C)CO)C[C@H]1C,-,.,.,.
CCOc1ccccc1OCCOCCOc1c(Cl)cccc1Cl,.,-53,-,-
C[C@H](CO)N1C[C@H](C)[C@@H](CN(C)Cc2ccncc2)Oc2ccc(NS(C)(=O)=O)cc2C1=O,-,.,.,.
C[C@@H]1CN([C@@H](C)CO)S(=O)(=O)c2ccc(-c3ccccc3F)cc2O[C@H]1CN(C)C,-,.,.,.
Cc1ccc(NC(=O)c2nnn(-c3ccc4c(c3)OCCO4)c2N)cc1,69.7,-,-,-
CCOC(=O)c1oc2ccccc2c1CN1CC(C)OC(C)C1 (stereo unspecified),-,-,-,-
C[C@H](CO)N1C[C@H](C)[C@H](CN(C)Cc2ccccc2)OCCCC[C@H](C)Oc2ccc(NC(=O)Nc3ccc4c(c3)OCO4)cc2C1=O,-,.,.,.
CCCc1nc(Nc2nc3ccccc3o2)nc(C)c1C(=O)OCC,63,-,64,-
CCCn1c(N)c(C(=O)CSc2nc3ccccc3c(=O)n2Cc2ccccc2)c(=O)[nH]c1=O,.,-84,-,-
Cc1cccc(-c2nnc(-c3cccc4ccccc34)o2)c1,-,.,.,-
COC(=O)c1c(-c2ccc(S(C)(=O)=O)cc2)sc2cc(OC)ccc12,45,.,.,-
COc1ccc2c(c1)c(C(=O)CNc1nc(C)cs1)c(C)n2C,-,-,61,-
SMILES,esBAF inh,HSF1 inh,HSF-1 act,Vif imaging
c1ccc(N2CC3CCc4ccccc4C3=N2)cc1 (stereo unspecified),.,-,57.4,-
Cc1sc(NC(=O)c2ccc(Cl)s2)c(C(N)=O)c1C,-,-,-,-
Cc1ccc2oc(C(=O)Nc3nnc(C)s3)c(C)c2c1,65.1,-,-,.
Cn1cccc1-c1cc(C(=O)N/N=C/c2ccc([N+](=O)[O-])cc2)[nH]n1,-,-,-,70
O=C(Nc1ccc2c(c1)oc1ccccc12)c1ccc2c(c1)OCO2,-,-,-,-
CNC(=O)C[C@H]1CC[C@H]2[C@@H](COC[C@@H](O)CN2C(=O)c2ccc3c(c2)OCO3)O1,-,.,.,.
COc1cc(OC)c(NC(=O)CCNC(=O)Cn2cnc3ccccc3c2=O)cc1Cl,-,-,51,.
COc1ccc(S(=O)(=O)Nc2cccc3c2O[C@H](CN(C)Cc2ccccc2)[C@@H](C)CN([C@@H](C)CO)C3=O)cc1,-,.,.,.
COC(=O)c1ccc(CN2C(=O)NC(Cc3c[nH]c4ccccc34)C2=O)cc1 (stereo unspecified),46,-,-,-
CC1CCCN(c2ncnc3c2cnn3-c2ccccc2)C1 (stereo unspecified),-,-60.8,-,-
C[C@@H]1CCCCO[C@@H](CN(C)S(=O)(=O)c2cccs2)[C@H](C)CN([C@@H](C)CO)C(=O)c2cc(NC(=O)CCCN(C)C)ccc2O1,-,.,.,.
COc1cc(/C=C/C(=O)O)cc(OC)c1,-,-,-,-
C[C@@H]1CCCCO[C@@H](CN(C)C(=O)CCC(F)(F)F)[C@H](C)CN([C@H](C)CO)C(=O)c2cc(NS(=O)(=O)c3ccc(F)cc3)ccc2O1,-,.,.,.
Cc1ccccc1Cn1nnc(C(=O)Nc2ccc3c(c2)OCCO3)c1N,67.6,-,-,-
COc1cc2c(cc1OC)C(C1C(=O)CC(C)(C)CC1=O)N(C(=O)CCl)CC2 (stereo unspecified),.,-,-,-
CC[n+]1c(/C=C2\C=C(C)CC(C)(C)C2)sc2ccccc21,-,-,85,-

# Screens as filed in PubChem BioAssay.
